The source of these data is PubChem BioAssay AID1851 (National Center for Advancing Translational Sciences (NCATS), 2009).

Several values for one entry are separate records, joined by “and”; a condition that tells them apart may be missing. Equal entries are not always repeated. In all, about 16,000 compounds went through this assay and about 5,800 (36%) were called active. About 23% were inconclusive and are not listed. The call rests on the fitted dose curve; in most records, active means well fitted curve in the direction sought with a large enough effect; inconclusive means small, poorly fitted or top-dose-only effect, or effect the other way; inactive means no such curve, though single readings can be large or run the other way. The list shows a part of the results. Some structures have more than one record in an assay (separate samples or runs), and their calls can disagree.
On the % scale 0 is the no-effect control and ±100 the full control effect.

Sequence of Cytochrome P450 2C19 (Homo sapiens) (P33261 whole entry, looked up): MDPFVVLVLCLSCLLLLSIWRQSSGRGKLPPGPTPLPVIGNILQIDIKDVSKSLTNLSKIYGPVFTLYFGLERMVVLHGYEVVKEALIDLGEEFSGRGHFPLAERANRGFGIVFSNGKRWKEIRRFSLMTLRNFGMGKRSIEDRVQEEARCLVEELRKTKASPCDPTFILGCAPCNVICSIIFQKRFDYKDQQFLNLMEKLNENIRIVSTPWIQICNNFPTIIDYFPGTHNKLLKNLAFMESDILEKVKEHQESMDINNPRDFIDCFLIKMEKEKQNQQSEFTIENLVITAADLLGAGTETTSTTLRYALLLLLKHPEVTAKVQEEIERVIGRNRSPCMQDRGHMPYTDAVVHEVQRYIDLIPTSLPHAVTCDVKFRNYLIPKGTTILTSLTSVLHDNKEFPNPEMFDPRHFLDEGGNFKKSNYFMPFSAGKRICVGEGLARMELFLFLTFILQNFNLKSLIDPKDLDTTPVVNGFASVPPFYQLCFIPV

This assay addresses Cytochrome P450 2C19 (Homo sapiens) (UniProt P33261). Kind of assay: Cytochrome panel assay with activity outcomes. Particulars: recombinant CYP, pro-luciferin dealkylation, luminescence, p450-cyp2c19; series mostly up to 57.1 µM; activity, negative = inhibition: at the top concentration.
As to `CCC/C=C(\CCC)C(NC(=O)c1ccc(-c2ccccc2)cc1)c1ccc(C(=O)OC)cc1` (stereo unspecified), the “activity, negative = inhibition” value is 10.8% (inactive). With `O=C(CNC(=O)c1ccco1)OC(C(=O)c1ccccc1)c1ccccc1` (stereo unspecified), the AC50 is 5.62 µM (active). On to `COc1cc(C2C(=O)N(C3CCCC3)CC(=O)N2Cc2ccco2)ccc1OC(C)C` (stereo unspecified), for which the concentration at half-maximal activity (AC50) is 4.47 µM (active). For `FC(F)(F)c1ccccc1-c1nc(NCc2cccnc2)c2ccccc2n1`, the AC50 was 3.98 µM (active).

As for `CCCC(=O)Nc1c2c(nn1-c1ccc(C)cc1C)CSC2`, the AC50 is 8.91 µM (active). As to `CC(C)NC(=O)N1CCCC2(CCN(S(=O)(=O)c3ccccc3)CC2)C1`, the “activity, negative = inhibition” value is -25% (inactive). Same read-out and setting: as for `CCOC(=O)CCN1C(=O)[C@H]2[C@H]3[C@H](O)[C@H](O)C/C(=N/OC/C=C(\C)CCC=C(C)C)[C@H]3CC[C@@H]2C1=O`, the figure is 12.1% [at 11.4 µM] (inactive).

In the case of `COCCNC(=O)CCn1nc(-c2ccc(Cl)cc2)ccc1=O`, the “activity, negative = inhibition” value is 3.18% (inactive). Still for that read-out and setting: as for `c1cncc(CNCc2cccnc2)c1`, the figure is 5.45% [at 11.4 µM] (inactive). `O=C(O)CCC(=O)c1ccc(Cl)cc1`: the activity, negative = inhibition was 22.7% [at 11.4 µM] (inactive). On to `CC(Oc1ccc(O)cc1)(P(=O)(O)O)P(=O)(O)O`, for which the AC50 entry was “inactive”. For the compound `CC1Cc2ccccc2N1C(=O)CSc1nnnn1C(C)C` (stereo unspecified), the AC50 is 4.47 µM (active). Turning to `Cn1cc(-c2nc3cnc(Oc4ccccc4)nc3n(C)c2=O)c2ccccc21`, the “activity, negative = inhibition” value is -13.6% (inactive). `Cc1sc(NC(=O)C(C)C)c(C(=O)Nc2ccccc2)c1C`: the AC50 was 3.55 µM (active). For `CN(C)/C=N/c1ncc(C(=O)c2ccc3ccccc3c2)s1`, the AC50 was 14.1 µM (active).

As for `CN1CCN(c2ccc([N+](=O)[O-])cc2S(=O)(=O)N2CCOCC2)CC1`, the “activity, negative = inhibition” value is 6.03% (inactive).

For the compound `CCC/C=C(\CCC)C(NC(=O)Oc1ccc(F)cc1)c1ccc(C(=O)OC)cc1` (stereo unspecified), the “activity, negative = inhibition” value was -17.8% (inactive). Consider `CCC(=O)NC(NCC1CCCO1)C(Cl)(Cl)Cl` (stereo unspecified), for which the AC50 entry is “inactive”. Regarding `O=C1CC(c2ccccc2)Cc2nc(N3CCc4ccccc4C3)ncc21` (stereo unspecified), the AC50 was 3.98 µM (active). For the compound `C[C@@]12C[C@H](O)[C@@H]3[C@H](CCC4=CC(=O)CC[C@]43C)[C@H]1CC[C@@H]2c1csc(N)n1`, the concentration at half-maximal activity (AC50) was 3.98 µM (active). Turning to `CC1(C)NC(=O)N(c2ccc([N+](=O)[O-])c(C(F)(F)F)c2)C1=O`, the AC50 is 126 nM (active) and 251 nM (active). Regarding `CC[C@@H]1OC(=O)[C@H](C)[C@H](O[C@@H]2C[C@](C)(OC)[C@H](O)[C@H](C)O2)[C@H](C)[C@H](O[C@@H]2O[C@@H](C)C[C@@H](N(C)C)[C@@H]2O)[C@](C)(O)C[C@H](C)C(=NOCOCCOC)[C@H](C)[C@H](O)[C@]1(C)O`, the activity, negative = inhibition was -2.54% [at 25.6 µM] (inactive). The same measure, in the same setting: as for `Cc1cc(OC(=O)c2cc(F)c(F)cc2Cl)nc(C)n1`, the figure is 24.4% (inactive); as for `C[C@H]1CCCC=CC2C[C@H](OC(=O)CN(C)C)C[C@@H]2[C@@H](O)/C=C\C(=O)O1` (stereo partly specified), 8.1% [at 11.4 µM] (inactive). Same read-out and setting: as for `Cc1cccc(C)c1NC(=O)Nc1ccc(S(N)(=O)=O)cc1`, the figure is 23.1% [at 11.4 µM] (inactive). With `Cc1cccc(C)c1NC(=O)CS(=O)CC(=O)Nc1ccc(F)cc1F` (stereo unspecified), the “activity, negative = inhibition” value is -53.4% (inactive).

Turning to `CC(C)OCCCN1CN(S(=O)(=O)c2cccc(Cl)c2)c2nc3ccccc3nc21`, the AC50 is 3.16 µM (active). Regarding `CC(C)C(NC(=O)C1CCCCC1)C(=O)NCc1ccccn1` (stereo unspecified), the “activity, negative = inhibition” value is -5.05% (inactive). With `COC(=O)C1=C(C)OC(N)=C(C#N)C1C1CCCCC1` (stereo unspecified), the AC50 – broadly, the concentration at which the activity in the assay is half-maximal – was 0.562 µM (active). On the same count and under the same terms, as for `CCCCOC(=O)c1cc2c(cn1)[nH]c1ccccc12`, the figure is 5.01 µM (active).

For the compound `C=C[C@@]1(C)CC(=O)[C@@]2(O)[C@@]3(C)[C@@H](O)CCC(C)(C)[C@@H]3[C@H](OC(=O)CCN(C)C)[C@H](OC(C)=O)[C@@]2(C)O1`, the AC50 is 0.251 µM (active). Consider `COc1ccc(-c2nc3cnc(Oc4cccc(Cl)c4)nc3n(C[C@H]3CCCO3)c2=O)cc1`, for which the “activity, negative = inhibition” value is -39% (inactive). Consider `COc1cccc(Cn2c(=O)c(-c3ccc(Cl)cc3)nc3cnc(N4CCN(C)CC4)nc32)c1`, for which the “activity, negative = inhibition” value was 61.1% (inactive). `CC(=O)[C@@H](C)CCO[C@@]1(C)OCC[C@@H]1C`: the “activity, negative = inhibition” value was -8.65% [at 11.4 µM] (inactive). Turning to `O=C(N/N=C/c1ccco1)c1ccc(Br)o1`, the “activity, negative = inhibition” value was -25.5% (inactive).

Consider `COc1ccc(/C=C/C(=O)NCc2cn(C)nc2C)cc1COc1ccc(Br)cc1`, for which the AC50 was 3.98 µM (active). For the compound `CO[C@@H]1/C=C\CC(=O)N[C@@H](C)C(=O)OC[C@H](NS(=O)(=O)c2ccc(C)cc2)[C@H](C)/C=C\CC(=O)OC[C@H]1C`, the “activity, negative = inhibition” value is -0.432% [at 11.4 µM] (inactive). On the same count and under the same terms, as for `CC(C)C12CC[C@@]3(CC[C@H]4[C@@](C)(CCC[C@]4(C)C(=O)O)[C@@H]3C1)[C@@H](CN)C2`, the figure is 8.51% [at 11.4 µM] (inactive). Consider `N#Cc1cccc(-c2nc(Nc3ccccc3)c3ccccc3n2)c1`, for which the “activity, negative = inhibition” value is 15.4% (inactive). On to `NC1(C(=O)O)C[C@@H](C(=O)O)[C@H](C(=O)O)C1`, for which the AC50 result is “inactive and 7.94 µM (active)”. For the compound `Cc1ccc(S(=O)(=O)/C(C#N)=C/c2c(N3CC(C)OC(C)C3)nc3ccccn3c2=O)cc1` (stereo unspecified), the AC50 is 14.1 µM (active).

As to `O=[N+]([O-])c1ccc([C@@H](Nc2ccccc2)c2ccc3cccnc3c2O)cc1`, the AC50 is 3.98 µM (active).

Turning to `Cc1ccc(Nc2nc(Cl)nc(N(C)C#N)n2)cc1`, the half-maximal activity concentration (AC50) is 25.1 µM (active). Same read-out and setting: as for `CCCC(C(=O)Nc1nccs1)c1ccccc1` (stereo unspecified), the figure is 3.16 µM (active). `COc1cc2nc(N3CC=[N+](C(=O)c4ccco4)CC3)nc(N)c2cc1OC`: the “activity, negative = inhibition” value was -4.4% (inactive). Consider `O=C(O)/C=C1\NC(=O)c2ccccc21`, for which the “activity, negative = inhibition” value is -15.3% (inactive).
